The inhibition is the change of the read-out against control, counted positive when it falls.

In one assay the target is PEG-3 (UniProt Q6IN02). Kind of assay: Peg3 promoter luciferase inhibitors, potency, dose response, cell-based, HeLa, CREF/GAPDH counter-screen panel (AID 624167). The settings on record: CREF/GAPDH counter-screens; HeLa PEG-Prom luciferase reporter, overnight, run 2, dose range 1, at 100 µM (top of the series) unless noted.
Sequence of PEG-3 (Q6IN02 whole entry, looked up): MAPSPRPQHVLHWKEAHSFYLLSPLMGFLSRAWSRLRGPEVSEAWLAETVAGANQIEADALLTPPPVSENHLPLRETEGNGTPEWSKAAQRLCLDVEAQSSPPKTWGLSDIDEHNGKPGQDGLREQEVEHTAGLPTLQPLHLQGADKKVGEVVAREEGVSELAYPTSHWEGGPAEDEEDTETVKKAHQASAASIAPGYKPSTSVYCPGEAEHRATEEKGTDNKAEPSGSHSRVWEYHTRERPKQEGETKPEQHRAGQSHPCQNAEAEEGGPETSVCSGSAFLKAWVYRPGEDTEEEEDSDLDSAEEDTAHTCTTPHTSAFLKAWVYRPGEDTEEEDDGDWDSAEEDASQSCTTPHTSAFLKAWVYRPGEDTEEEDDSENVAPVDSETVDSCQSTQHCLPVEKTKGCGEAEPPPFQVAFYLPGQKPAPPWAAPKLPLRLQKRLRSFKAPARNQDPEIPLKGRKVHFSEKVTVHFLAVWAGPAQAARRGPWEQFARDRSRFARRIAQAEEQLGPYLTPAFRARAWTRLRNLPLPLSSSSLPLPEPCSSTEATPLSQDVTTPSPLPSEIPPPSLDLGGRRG
On to `Cc1ccc(-c2nc(-c3ccccn3)no2)cc1Cl`, for which the inhibition stood at 95.2%.

Take `CCCCC(=O)NC(c1ccccc1)c1ccc2cccnc2c1O` (stereo not drawn): the inhibition amounted to 93.6%.

In the case of `CCCC(=O)NC(c1ccc(Cl)cc1)c1ccc2cccnc2c1O` (stereo not drawn), the inhibition stood at 98.7%.

Regarding `Cc1ccc(C(=O)Nc2cnc3ccccc3c2)cc1`, the inhibition turned out to be 98%.

On to `O=C(c1ccco1)N1CCN(C(c2ccccc2Cl)c2nnnn2Cc2cccs2)CC1` (stereo not drawn), for which the inhibition was 44.9%.

With `COC1=C(Br)C(=O)c2ncccc2C1=O`, the inhibition came to 98.6%.

`O=C(N/N=C/c1cc([N+](=O)[O-])ccc1O)c1ccc(COc2ccc3c(c2)CCC3)o1`: the inhibition is 95.1% [run 2, dose range 1, at 25 µM].

Regarding `CN(C)c1c([N+](=O)[O-])cc(N2C(=O)C=CC2=O)cc1[N+](=O)[O-]`, the inhibition is 102%.

As to `CCc1ccc(/C=C2\SC(=S)N(CCCC(=O)Nc3cc(C)on3)C2=O)cc1`, the inhibition was determined as 87.3%.

With `O=c1cnnc(N/N=C/c2ccccn2)[nH]1`, the inhibition is 58.7%.

Consider `COCCCNC(=O)c1ccc(Cn2c(=O)c3ccccc3n(Cc3ccccc3C#N)c2=O)cc1`, for which the inhibition amounted to 64%.

For `NC(Cc1ccc(F)cc1)c1csc(Nc2cc(Oc3ccccc3)ncn2)n1` (stereo not drawn), the inhibition turned out to be 101%.

Consider `CC(C)CC(=NNC(=O)c1ccncc1)c1cc(Cl)ccc1O`, for which the inhibition is 93.6% [run 2, dose range 1, at 50 µM].

`C=CCn1c(C)cc(C(=O)COc2ccc(C)nc2[N+](=O)[O-])c1C`: the inhibition is 43.4%.

On to `Cc1ccc(/C=C2\SC(=S)N(CCCC(=O)Nc3ccccn3)C2=O)cc1`, for which the inhibition turned out to be 94.2%.

Consider `COc1cccc2nc3c(C(=O)NCCN(C)C)cccc3cc12`, for which the inhibition stood at 101%.

For `CS(=O)(=O)c1ccc(-c2sc3ccccc3c2C#CCCO)cc1`, the inhibition was determined as 97.9%.

`O=C(CNC(=O)C(c1ccccc1)c1ccccc1)N/N=C/c1ccc(O)cc1O`: the inhibition turned out to be 52.3%.

`CN(C)c1ccc(/C=C(\C#N)c2ccccn2)cc1`: the inhibition came out at 84.6%.

On to `CC(=O)NC(c1ccc(Cl)cc1Cl)c1ccc2cccnc2c1O` (stereo not drawn), for which the inhibition was determined as 96.7%.

Turning to `O=C(NCCc1ccccc1)c1ccc2c(c1)OCCCO2`, the inhibition was 102%.

For the compound `CC(C)Cc1ccc(C(C)C(N)=NCCc2ccccc2)cc1` (stereo not drawn), the inhibition turned out to be 102%.

As to `CN1C/C(=C/c2ccccc2[N+](=O)[O-])C(=O)/C(=C\c2ccccc2[N+](=O)[O-])C1`, the inhibition stood at 102%.

Take `O=C(O)c1ccc(N/N=C/c2ccc3c(c2)OCO3)cc1`: the inhibition amounted to 102%.

As for `COc1ccc(/C=C2\SC(=S)N(CCCC(=O)NNC(=O)c3ccccc3O)C2=O)cc1`, the inhibition amounted to 81.1%.

Consider `O=C(Nc1ccccc1C(=O)Nc1nnc(C(F)(F)F)s1)c1ccccc1`, for which the inhibition is 88.8%.

Take `O=C(NCCc1ccccc1)c1ccc2c(c1)OCO2`: the inhibition was determined as 97.8%.

As for `Cc1ccsc1/C=N/Nc1cccc(C(=O)O)c1`, the inhibition was 88.9%.

Turning to `CC(=O)c1ccc(-c2cnc3c(NC=O)cc(-c4ccccc4Oc4ccccc4)cn23)cc1`, the inhibition is 56.6%.

Regarding `O=C(Nc1nc2cc3c(cc2s1)OCO3)C1=COCCO1`, the inhibition came out at 94%.

As to `CCCC(=O)NC(c1ccccc1)c1ccc2cccnc2c1O` (stereo not drawn), the inhibition was 71% [run 2, dose range 1, at 25 µM].

With `OCCNc1c2ccccc2nc2ccccc12`, the inhibition was 98.1%.

Turning to `COc1ccccc1C(=O)Nc1nc2ccccc2[nH]1`, the inhibition amounted to 102%.

For the compound `COc1ccc(S(=O)(=O)/N=C2\C=C(Nc3ccc(O)cc3)C(=O)c3ccccc32)cc1`, the inhibition turned out to be 99.7%.

Turning to `Oc1[nH]c2ccc(Br)cc2c1N=NC(=S)N1CCOCC1`, the inhibition was 99%.

Regarding `CCCC(=O)NC(c1ccc(C)cc1)c1ccc2cccnc2c1O` (stereo not drawn), the inhibition is 83.5%.

In the case of `O=c1cc(-c2ccc(O)cc2)oc2ccc3ccccc3c12`, the inhibition worked out at 101%.

Take `CCn1nc(C)cc1-c1nnc(Sc2ncc([N+](=O)[O-])s2)n1C`: the inhibition is 101%.

On to `Clc1ccccc1/C=C/c1nc(-c2ccccn2)no1`, for which the inhibition was found to be 96.5%.

In a further assay the test system is Rat fibroblasts (CREF). The assay is described as above. To be noted: CREF/GAPDH counter-screens; run 1, dose range 1, at 100 µM (top of the series).
With `Cc1ccc(-c2nc(-c3ccccn3)no2)cc1Cl`, the inhibition is 99.3%.

Turning to `CCCCC(=O)NC(c1ccccc1)c1ccc2cccnc2c1O` (stereo not drawn), the inhibition was -26%.

As for `CCCC(=O)NC(c1ccc(Cl)cc1)c1ccc2cccnc2c1O` (stereo not drawn), the inhibition came to 12.3%.

For `Cc1ccc(C(=O)Nc2cnc3ccccc3c2)cc1`, the inhibition turned out to be 83.4%.

Take `O=C(c1ccco1)N1CCN(C(c2ccccc2Cl)c2nnnn2Cc2cccs2)CC1` (stereo not drawn): the inhibition is -23.5%.

As to `COC1=C(Br)C(=O)c2ncccc2C1=O`, the inhibition was found to be 95.3%.

Regarding `O=C(N/N=C/c1cc([N+](=O)[O-])ccc1O)c1ccc(COc2ccc3c(c2)CCC3)o1`, the inhibition was 29.5%.

`CN(C)c1c([N+](=O)[O-])cc(N2C(=O)C=CC2=O)cc1[N+](=O)[O-]`: the inhibition was 101%.

As to `CCc1ccc(/C=C2\SC(=S)N(CCCC(=O)Nc3cc(C)on3)C2=O)cc1`, the inhibition was 29.1%.

On to `O=c1cnnc(N/N=C/c2ccccn2)[nH]1`, for which the inhibition is 49.4%.

For `COCCCNC(=O)c1ccc(Cn2c(=O)c3ccccc3n(Cc3ccccc3C#N)c2=O)cc1`, the inhibition came out at 40.3%.

Consider `NC(Cc1ccc(F)cc1)c1csc(Nc2cc(Oc3ccccc3)ncn2)n1` (stereo not drawn), for which the inhibition came to 95.3%.

As for `CC(C)CC(=NNC(=O)c1ccncc1)c1cc(Cl)ccc1O`, the inhibition worked out at 73.9%.

For `C=CCn1c(C)cc(C(=O)COc2ccc(C)nc2[N+](=O)[O-])c1C`, the inhibition stood at 42.2%.

Take `Cc1ccc(/C=C2\SC(=S)N(CCCC(=O)Nc3ccccn3)C2=O)cc1`: the inhibition is -11.8%.

Consider `COc1cccc2nc3c(C(=O)NCCN(C)C)cccc3cc12`, for which the inhibition came to 98%.

For `CS(=O)(=O)c1ccc(-c2sc3ccccc3c2C#CCCO)cc1`, the inhibition is 95.2%.

As to `O=C(CNC(=O)C(c1ccccc1)c1ccccc1)N/N=C/c1ccc(O)cc1O`, the inhibition was 28.9%.

For the compound `CN(C)c1ccc(/C=C(\C#N)c2ccccn2)cc1`, the inhibition was 98.2%.

Regarding `CC(=O)NC(c1ccc(Cl)cc1Cl)c1ccc2cccnc2c1O` (stereo not drawn), the inhibition was -0.0688%.

`O=C(NCCc1ccccc1)c1ccc2c(c1)OCCCO2`: the inhibition turned out to be 100%.

With `CC(C)Cc1ccc(C(C)C(N)=NCCc2ccccc2)cc1` (stereo not drawn), the inhibition turned out to be 100%.

Take `CN1C/C(=C/c2ccccc2[N+](=O)[O-])C(=O)/C(=C\c2ccccc2[N+](=O)[O-])C1`: the inhibition was 71.1%.

As for `O=C(O)c1ccc(N/N=C/c2ccc3c(c2)OCO3)cc1`, the inhibition was determined as 67.2%.

As to `COc1ccc(/C=C2\SC(=S)N(CCCC(=O)NNC(=O)c3ccccc3O)C2=O)cc1`, the inhibition was 23.4%.

As to `O=C(Nc1ccccc1C(=O)Nc1nnc(C(F)(F)F)s1)c1ccccc1`, the inhibition is -3.72%.

On to `O=C(NCCc1ccccc1)c1ccc2c(c1)OCO2`, for which the inhibition turned out to be 93.9%.

Take `Cc1ccsc1/C=N/Nc1cccc(C(=O)O)c1`: the inhibition was 51.5%.

For the compound `CC(=O)c1ccc(-c2cnc3c(NC=O)cc(-c4ccccc4Oc4ccccc4)cn23)cc1`, the inhibition is -25.1%.

As to `O=C(Nc1nc2cc3c(cc2s1)OCO3)C1=COCCO1`, the inhibition was determined as 93.7%.

`CCCC(=O)NC(c1ccccc1)c1ccc2cccnc2c1O` (stereo not drawn): the inhibition was determined as 59%.

With `OCCNc1c2ccccc2nc2ccccc12`, the inhibition was found to be 73.9%.

As to `COc1ccccc1C(=O)Nc1nc2ccccc2[nH]1`, the inhibition was 100%.

For the compound `COc1ccc(S(=O)(=O)/N=C2\C=C(Nc3ccc(O)cc3)C(=O)c3ccccc32)cc1`, the inhibition came out at 101%.

Turning to `Oc1[nH]c2ccc(Br)cc2c1N=NC(=S)N1CCOCC1`, the inhibition is 30.5%.

For `CCCC(=O)NC(c1ccc(C)cc1)c1ccc2cccnc2c1O` (stereo not drawn), the inhibition came to 3.2%.

In the case of `O=c1cc(-c2ccc(O)cc2)oc2ccc3ccccc3c12`, the inhibition came to 98.1%.

Consider `CCn1nc(C)cc1-c1nnc(Sc2ncc([N+](=O)[O-])s2)n1C`, for which the inhibition came to 99.4%.

Regarding `Clc1ccccc1/C=C/c1nc(-c2ccccn2)no1`, the inhibition turned out to be 89.2%.
